Experimental data: PubChem BioAssay
Inconclusive results are not listed. Activity calls are given as the source filed them.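 Rule for the calls, unless noted: active = GFP response, as percent of the DMSO control, above the screen-wide mean plus 3 SD, about 139; inconclusive = no response measured because the compound's own fluorescence interfered; inactive = the rest.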

How the values were obtained:
[1] = yeast TOR pathway RPL19A-GFP modulators, primary screen, cell-based, S. cerevisiae, multiplex flow cytometry (AID 1862; in the data active = percent of DMSO control GFP below about 86%;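 note: lower values mimic rapamycin by blocking the RPL19A rise seen in DMSO cells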); conditions: S. cerevisiae RPL19A-GFP strain, flow cytometry fluorescence, 3 h; at 10 µM; stronger effect = lower value
[2] = modulators of MEP2-GFP levels in yeast, primary screen, S. cerevisiae, multiplex flow cytometry (AID 1867);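 note: median GFP channel fluorescence of barcode-gated MEP2-GFP cells measured by flow cytometry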; conditions: S. cerevisiae MEP2-GFP strain, 3 h, at 10 µM, stronger effect = higher value, 100% means same as DMSO wells
[3] = modulators of CIT2-GFP expression in yeast, primary screen, S. cerevisiae, GFP fusion, multiplex flow cytometry (AID 1870;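 active = percent response above a set limit, the screen-wide mean plus 3 SD, cut at about 130% in these data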;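 note: barcoded CIT2-GFP strain pooled with four other GFP strains with rapamycin as positive control; median GFP fluorescence per well over plate mean of DMSO wells so 100% = DMSO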); conditions: 3 h, at 10 µM, stronger effect = higher value
[4] = modulators of LAP4-GFP expression in yeast, primary screen, S. cerevisiae, multiplex flow cytometry (AID 1873;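 active = GFP signal, as percent of the solvent control, above the screen mean plus 3 SD, about 149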); conditions: 3 h, at 10 µM, stronger effect = higher value
[5] = modulators of AGP1-GFP expression in yeast TOR pathway, primary screen, cell-based, multiplex flow cytometry, S. cerevisiae (AID 1887;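 active = GFP signal above the screen-wide mean plus 3 SD, that is over about 124.5% of the solvent control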;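 note: AGP1-GFP fusion strain of S. cerevisiae within a five-strain barcoded multiplex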); conditions: 3 h, at 10 µM, stronger effect = higher value
[6] = inhibitors of CD8+ T cell-vesicle binding, pilot screen, LFA-1/ICAM-1 modulator project, MLPCN validation set, flow cytometry (AID 2523;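 active = response below a set limit, under 55% cells CD8-positive and vesicle-bound, and CD8 cells' 90th-percentile brightness under 279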;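 for vesicle binding response: mean PE anti-B7-1 fluorescence of CD8+ cells relative to row control; 100% = QL9-loaded vesicles with DMSO vehicle in the same plate row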); conditions: 2C mouse CD8+ T cells, at 7 µM, stronger effect = lower value; double positive events: measured here: CD8+/vesicle+ event percentage
[7] = biological target: Integrin beta-1 (Homo sapiens) + Integrin alpha-4 (Homo sapiens) (UniProt P13612+P05556); test: inhibition of HUTS-21 binding to VLA-4, pilot screen, VLA-4 allosteric modulator project, U937 cells, HUTS-21 mAb, flow cytometry, validation set (AID 2674;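 active = inhibition above 50%, about 3 SD of the validation set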;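 note: antibody binding induced by the VLA-4 ligand LDV present at three times its Kd; 0% = LDV ligand with antibody and no compound and 100% = antibody without LDV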); conditions: HUTS-21 LIBS mAb binding, at 6.7 µM, stronger effect = higher value, binding induced by LDV ligand
[8] = superoxide lowering in aged yeast cells, pilot screen, validation compound set (AID 2706;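 active = superoxide response below 65% of plate, a cut near 3 SD across the whole screen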;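 note: yeast exposed to compound for one week at 30 degrees C before staining; 100% = mean of all compound wells on the same plate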); conditions: S. cerevisiae aging, superoxide DHE fluorescence; at 10 µM, stronger effect = lower value
[9] = biological target: Beta-adrenergic receptor kinase 1 (Homo sapiens) (UniProt P25098); test: GRK2 binders displacing RNA aptamer, biochemical, validation, human GRK2, bead flow cytometry (AID 488806;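 active = aptamer binding inhibition above 30%, about 3 SD of noise from non-fluorescent compounds; inactive = inhibition at or below 30%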); conditions: bead-bound GRK2, FAM-aptamer displacement, at 10 µM, stronger effect = higher value
[10] = biological target: AP-2 complex subunit beta (Homo sapiens) (UniProt P63010); test: inhibitors of arrestin peptide binding to AP2, pilot screen, biochemical, validation set, GST-AP2 beads, flow cytometry (AID 504541;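 active = inhibition above 54%, about 3 SD of non-fluorescent compounds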;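 note: AP2 carries R879A mutation and is captured from E. coli lysate; bead-bound FITC arrestin peptide fluorescence measuring arrestin peptide binding to AP2; 0% = DMSO wells and 100% = excess unlabeled arrestin peptide control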); conditions: FITC arrestin peptide, at 10 µM, stronger effect = higher value, AP2 beta2 appendage fragment, R879A mutant
[11] = yeast V-ATPase proton transport modulators, S. cerevisiae, pHLuorin, HTS validation (AID 504600; in the data active = response above about 15%;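 note: plate controls were DMSO for no effect and reference compound for full effect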); conditions: S. cerevisiae pHLuorin cytosolic pH, at 10 µM, stronger effect = higher value
[12] = test system: anti-desmoglein-3 scFv antibody binding to human DSG3; test: inhibitors of anti-DSG3 scFv binding to DSG3, pilot screen, biochemical, validation compound set, bead-based, flow cytometry (AID 588368;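 active = binding below the plate cutoff, the plate median minus 3 SD, with a reading above zero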;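 note: signal is the median channel fluorescence of bead-bound GFP antibody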); conditions: Protein G beads, DSG3-Fc, scFv-GFP binding, at 10 µM, stronger effect = lower value
[13] = inhibitors of fungal efflux pumps CDR1, CDR2, MDR1, pilot screen, validation compound set, multiplex, phenotypic (AID 588506;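 active = efflux inhibition above 0.42, the validation set average plus 4 SD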;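 note: Nile Red retained in cells so higher fluorescence means more efflux inhibition; 0 = negative control wells and 1 = enniatin B 25 µM full block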); conditions: S. cerevisiae pump-expressing triplex, Nile Red efflux flow cytometry; at 10 µM; stronger effect = higher value; the pumps come from Candida albicans
[14] = biological target: ATP-binding cassette sub-family B member 6 (Homo sapiens) (UniProt Q9NP58); test: ABCB6 transporter inhibitors, pilot screen, K562-ABCB6 cells, flow cytometry, validation set (AID 588550;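 active = inhibition above the screen-wide mean plus 3 SD, about 51%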;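 note: 0% = DMSO wells and 100% = benzethonium chloride 70 µM positive control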); conditions: K562-ABCB6 porphyrin accumulation, 1 h, at 10 µM, stronger effect = higher value
[15] = promoters of myeloid differentiation in arrested cells, primary screen, cell-based, GFP/MAC1 double positive, flow cytometry, validation set (AID 588685;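 active = differentiation response of at least 50%, scaled between solvent and reference control, from cells with both markers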;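 note: compound exposure lasts four days before antibody staining and flow analysis; 0% = DMSO wells and 100% = 5 µM fulvestrant positive control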); conditions: ER-HoxA9 marrow cells, stronger effect = higher value, normalized: vehicle 0, fulvestrant 100

Sequence of Beta-adrenergic receptor kinase 1 (Homo sapiens) (P25098 whole entry, looked up): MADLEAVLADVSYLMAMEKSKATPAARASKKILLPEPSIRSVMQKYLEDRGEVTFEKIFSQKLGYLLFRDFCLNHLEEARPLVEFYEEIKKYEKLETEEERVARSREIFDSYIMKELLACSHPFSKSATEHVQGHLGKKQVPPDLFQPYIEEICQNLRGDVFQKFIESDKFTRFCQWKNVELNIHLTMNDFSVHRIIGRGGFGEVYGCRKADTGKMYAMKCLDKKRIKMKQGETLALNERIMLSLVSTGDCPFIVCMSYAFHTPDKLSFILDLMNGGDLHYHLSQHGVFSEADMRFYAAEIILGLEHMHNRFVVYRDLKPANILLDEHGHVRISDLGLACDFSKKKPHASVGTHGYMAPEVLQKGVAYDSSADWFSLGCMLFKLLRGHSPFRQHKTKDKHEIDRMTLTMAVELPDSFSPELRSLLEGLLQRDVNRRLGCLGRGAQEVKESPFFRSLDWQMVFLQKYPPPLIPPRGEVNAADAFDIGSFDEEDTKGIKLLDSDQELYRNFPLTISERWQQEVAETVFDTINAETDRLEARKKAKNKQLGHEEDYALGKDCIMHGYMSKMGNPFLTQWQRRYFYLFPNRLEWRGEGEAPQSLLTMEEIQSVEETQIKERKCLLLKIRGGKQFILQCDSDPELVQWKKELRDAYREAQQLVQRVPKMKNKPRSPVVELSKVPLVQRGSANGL
Sequence of Integrin beta-1 (Homo sapiens) + Integrin alpha-4 (Homo sapiens) (P05556 whole entry, looked up): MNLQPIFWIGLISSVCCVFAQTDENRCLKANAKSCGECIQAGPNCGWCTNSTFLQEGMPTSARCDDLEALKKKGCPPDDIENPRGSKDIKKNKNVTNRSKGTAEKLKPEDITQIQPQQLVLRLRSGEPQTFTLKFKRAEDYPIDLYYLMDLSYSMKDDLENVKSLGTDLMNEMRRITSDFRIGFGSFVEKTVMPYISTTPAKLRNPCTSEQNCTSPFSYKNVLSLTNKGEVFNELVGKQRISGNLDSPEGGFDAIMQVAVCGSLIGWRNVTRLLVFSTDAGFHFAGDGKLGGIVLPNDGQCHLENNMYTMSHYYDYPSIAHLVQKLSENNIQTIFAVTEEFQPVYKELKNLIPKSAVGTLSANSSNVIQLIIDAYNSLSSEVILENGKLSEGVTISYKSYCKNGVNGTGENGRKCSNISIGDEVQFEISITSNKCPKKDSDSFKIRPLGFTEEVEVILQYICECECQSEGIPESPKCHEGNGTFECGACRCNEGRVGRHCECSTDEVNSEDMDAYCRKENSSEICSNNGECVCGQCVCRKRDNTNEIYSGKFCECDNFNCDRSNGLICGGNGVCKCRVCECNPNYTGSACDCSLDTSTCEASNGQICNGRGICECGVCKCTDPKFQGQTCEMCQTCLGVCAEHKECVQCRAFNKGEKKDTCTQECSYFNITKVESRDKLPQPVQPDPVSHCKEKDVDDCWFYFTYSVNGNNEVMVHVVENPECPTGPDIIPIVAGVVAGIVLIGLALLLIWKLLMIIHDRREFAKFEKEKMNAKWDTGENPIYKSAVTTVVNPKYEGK
Sequence of Integrin beta-1 (Homo sapiens) + Integrin alpha-4 (Homo sapiens) (P13612 whole entry, looked up): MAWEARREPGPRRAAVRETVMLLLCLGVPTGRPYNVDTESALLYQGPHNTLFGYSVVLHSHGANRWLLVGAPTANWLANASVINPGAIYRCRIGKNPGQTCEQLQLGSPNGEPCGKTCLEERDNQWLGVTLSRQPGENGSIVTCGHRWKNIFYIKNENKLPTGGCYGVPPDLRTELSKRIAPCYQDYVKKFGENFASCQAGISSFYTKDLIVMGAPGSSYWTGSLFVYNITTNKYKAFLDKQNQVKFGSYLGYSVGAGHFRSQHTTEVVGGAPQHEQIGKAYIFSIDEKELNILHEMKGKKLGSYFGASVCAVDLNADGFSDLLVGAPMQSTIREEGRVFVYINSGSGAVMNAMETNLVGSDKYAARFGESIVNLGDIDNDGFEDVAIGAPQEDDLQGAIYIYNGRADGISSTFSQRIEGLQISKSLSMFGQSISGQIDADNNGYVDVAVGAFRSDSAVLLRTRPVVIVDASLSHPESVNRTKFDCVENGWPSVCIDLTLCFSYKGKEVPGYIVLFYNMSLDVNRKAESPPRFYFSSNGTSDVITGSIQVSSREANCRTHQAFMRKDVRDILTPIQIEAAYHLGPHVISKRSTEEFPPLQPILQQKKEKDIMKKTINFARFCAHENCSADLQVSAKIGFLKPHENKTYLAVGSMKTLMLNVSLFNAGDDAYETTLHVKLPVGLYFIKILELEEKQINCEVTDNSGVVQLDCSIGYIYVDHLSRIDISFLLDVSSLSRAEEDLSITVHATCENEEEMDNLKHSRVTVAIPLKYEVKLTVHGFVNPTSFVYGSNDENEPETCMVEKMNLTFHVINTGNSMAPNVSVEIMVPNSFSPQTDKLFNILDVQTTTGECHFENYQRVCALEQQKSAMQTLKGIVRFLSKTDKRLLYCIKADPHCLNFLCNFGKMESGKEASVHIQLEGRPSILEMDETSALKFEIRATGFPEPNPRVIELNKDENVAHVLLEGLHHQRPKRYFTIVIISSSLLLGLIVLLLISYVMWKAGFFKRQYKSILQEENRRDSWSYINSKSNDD
Sequence of ATP-binding cassette sub-family B member 6 (Homo sapiens) (Q9NP58 whole entry, looked up): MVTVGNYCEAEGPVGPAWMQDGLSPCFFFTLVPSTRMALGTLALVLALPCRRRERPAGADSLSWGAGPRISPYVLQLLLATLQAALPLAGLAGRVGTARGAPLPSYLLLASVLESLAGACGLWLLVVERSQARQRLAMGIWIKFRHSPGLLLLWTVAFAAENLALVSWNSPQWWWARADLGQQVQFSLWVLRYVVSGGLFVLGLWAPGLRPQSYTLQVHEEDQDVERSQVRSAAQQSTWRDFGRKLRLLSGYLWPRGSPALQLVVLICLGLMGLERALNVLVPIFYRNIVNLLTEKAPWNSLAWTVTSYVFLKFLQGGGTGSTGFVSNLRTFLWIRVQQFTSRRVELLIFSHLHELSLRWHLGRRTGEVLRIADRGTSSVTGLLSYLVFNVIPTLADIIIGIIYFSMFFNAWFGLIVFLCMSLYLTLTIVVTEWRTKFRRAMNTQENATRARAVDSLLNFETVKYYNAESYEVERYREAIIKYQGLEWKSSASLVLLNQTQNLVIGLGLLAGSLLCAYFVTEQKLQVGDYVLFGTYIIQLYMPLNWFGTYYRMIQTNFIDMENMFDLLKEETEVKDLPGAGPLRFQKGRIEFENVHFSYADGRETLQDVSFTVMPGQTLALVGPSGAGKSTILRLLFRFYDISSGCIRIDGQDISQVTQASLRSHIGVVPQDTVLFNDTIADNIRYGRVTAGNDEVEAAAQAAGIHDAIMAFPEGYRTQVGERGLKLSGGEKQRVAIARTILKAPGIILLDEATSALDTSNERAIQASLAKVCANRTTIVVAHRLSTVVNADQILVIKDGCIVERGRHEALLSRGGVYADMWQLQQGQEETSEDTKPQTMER
Sequence of AP-2 complex subunit beta (Homo sapiens) (P63010 whole entry, looked up, the tested form may be a part, one chain of several): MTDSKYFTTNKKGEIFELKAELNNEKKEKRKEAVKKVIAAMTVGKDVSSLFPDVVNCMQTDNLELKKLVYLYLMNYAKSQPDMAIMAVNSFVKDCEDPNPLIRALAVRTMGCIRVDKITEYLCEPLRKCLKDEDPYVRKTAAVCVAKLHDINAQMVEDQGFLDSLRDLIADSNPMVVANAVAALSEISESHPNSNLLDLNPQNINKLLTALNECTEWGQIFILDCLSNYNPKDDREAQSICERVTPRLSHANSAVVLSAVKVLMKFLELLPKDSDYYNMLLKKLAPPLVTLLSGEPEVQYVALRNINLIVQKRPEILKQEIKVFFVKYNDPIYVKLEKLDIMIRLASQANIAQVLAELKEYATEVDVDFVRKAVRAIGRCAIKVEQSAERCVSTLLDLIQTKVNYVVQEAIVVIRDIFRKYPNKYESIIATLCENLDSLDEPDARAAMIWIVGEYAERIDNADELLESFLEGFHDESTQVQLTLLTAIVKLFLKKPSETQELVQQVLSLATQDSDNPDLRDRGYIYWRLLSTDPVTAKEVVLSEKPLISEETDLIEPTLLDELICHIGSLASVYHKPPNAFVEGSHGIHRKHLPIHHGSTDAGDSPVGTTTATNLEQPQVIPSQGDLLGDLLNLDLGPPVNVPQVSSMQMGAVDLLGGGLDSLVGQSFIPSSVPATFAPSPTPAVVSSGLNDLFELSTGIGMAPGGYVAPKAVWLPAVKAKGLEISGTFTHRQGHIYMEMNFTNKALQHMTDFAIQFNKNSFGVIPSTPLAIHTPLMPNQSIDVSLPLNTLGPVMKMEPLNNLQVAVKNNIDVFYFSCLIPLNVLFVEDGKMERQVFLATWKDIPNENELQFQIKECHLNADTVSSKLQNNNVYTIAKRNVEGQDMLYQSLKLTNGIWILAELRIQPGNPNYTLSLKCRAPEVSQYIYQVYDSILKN

SMILES	percent of DMSO control GFP [1]	GFP response vs DMSO [2]	percent response of DMSO control [3]	GFP response vs DMSO [4]	GFP response, % of DMSO [5]	double positive events [6]	vesicle binding response [6]	inhibition [7]	superoxide response (% of plate) [8]	aptamer binding inhibition [9]	inhibition [10]	response [11]	binding (% of control) [12]	efflux inhibition (fraction of control) [13]	inhibition [14]	differentiation response [15]
COc1c(C)cc(C(=O)C2CCCN(Cc3ccc(Oc4ncccn4)cc3)C2)cc1C (stereo not drawn)	99.5% (inactive)	107% (inactive)	112% (inactive)	103% (inactive)	103% (inactive)	56.4%	202% (inactive)	-4.9% (inactive)	99.2% (inactive)	0% (inactive)	4.02% (inactive)	0.79% (inactive)	101% (inactive)	-0.01 (inactive)	5% (inactive)	-30.9% (inactive)
CC(C)OC(=O)CC1C(=O)NCCN1C(=S)NC(=O)c1cccs1 (stereo not drawn)	98.1% (inactive)	86.7% (inactive)	107% (inactive)	98.4% (inactive)	107% (inactive)	63.2%	190% (inactive)	10% (inactive)	87.2% (inactive)	-2% (inactive)	-4.49% (inactive)	2.24% (inactive)	104% (inactive)	-0.2 (inactive)	8% (inactive)	0% (inactive)
COc1ccccc1C(=O)c1cc2ccc(O)cc2oc1=O	103% (inactive)	110% (inactive)	105% (inactive)	100% (inactive)	100% (inactive)	57.1%	147% (inactive)	12.8% (inactive)	99.2% (inactive)	1% (inactive)	-2.87% (inactive)	5.05% (inactive)	104% (inactive)	0.03 (inactive)	-208% (inactive)	-14.7% (inactive)
Cc1ncc([N+](=O)[O-])n1CC(C)O (stereo not drawn)	101% (inactive)	103% (inactive)	103% (inactive)	99.4% (inactive)	97.3% (inactive)	52.2%	149% (inactive)	8.15% (inactive)	100% (inactive)	9% (inactive)	-6.78% (inactive)	-2.48% (inactive)	100% (inactive)	0.14 (inactive)	8% (inactive)	-9.89% (inactive)
CC(C)NCC(O)COc1ccc(CC(N)=O)cc1 (stereo not drawn)	99.2% (inactive)	100% (inactive)	105% (inactive)	97.3% (inactive)	99.1% (inactive)	61.8%	127% (inactive)	-2.53% (inactive)	82.7% (inactive)	2% (inactive)	-8.74% (inactive)	0.46% (inactive)	101% (inactive)	-0.39 (inactive)	6% (inactive)	-2.69% (inactive)
CC[C@]1(O)C[C@@H]2CN(CCc3c([nH]c4ccccc34)[C@@](C(=O)OC)(c3cc4c(cc3OC)N(C)[C@H]3[C@@](O)(C(=O)OC)[C@H](OC(C)=O)[C@]5(CC)C=CCN6CC[C@]43[C@@H]65)C2)C1	102% (inactive)	101% (inactive)	101% (inactive)	92.3% (inactive)	99% (inactive)	55.4%	153% (inactive)	23.1% (inactive)	86.7% (inactive)	-13% (inactive)	-7.9% (inactive)	1.26% (inactive)	111% (inactive)	0.59 (active)	8% (inactive)	3.03% (inactive)
CCNC(=S)Nc1ccc(OC(F)(F)F)cc1	105% (inactive)	107% (inactive)	102% (inactive)	103% (inactive)	98.7% (inactive)	60.6%	166% (inactive)	-1.17% (inactive)	93.5% (inactive)	1% (inactive)	43.4% (inactive)	-22.5% (inactive)	101% (inactive)	-0.05 (inactive)	-3% (inactive)	11.1% (inactive)
CC(CCc1ccccc1)NCC(O)c1ccc(O)c(C(N)=O)c1 (stereo not drawn)	99.5% (inactive)	98.9% (inactive)	107% (inactive)	109% (inactive)	105% (inactive)	52.5%	175% (inactive)	-2.11% (inactive)	97.6% (inactive)	0% (inactive)	-4.92% (inactive)	-3.48% (inactive)	101% (inactive)	-0.2 (inactive)	9% (inactive)	-6.66% (inactive)
COC(=O)C1=C(C)NC(C)=C(C(=O)OC)C1c1ccccc1[N+](=O)[O-]	102% (inactive)	104% (inactive)	102% (inactive)	108% (inactive)	94.6% (inactive)	53.9%	186% (inactive)	5.36% (inactive)	93.7% (inactive)	-2% (inactive)	34.7% (inactive)	-7.73% (inactive)	104% (inactive)	-0.39 (inactive)	12% (inactive)	-8.27% (inactive)
O=C(Nc1cccc(Cl)c1)N1CCN2C(=O)c3ccccc3C12c1ccccc1 (stereo not drawn)	100% (inactive)	98.9% (inactive)	96.9% (inactive)	92.3% (inactive)	96.3% (inactive)	58.4%	153% (inactive)	0.69% (inactive)	92.6% (inactive)	3% (inactive)	0.48% (inactive)	2.99% (inactive)	102% (inactive)	0.29 (inactive)	7% (inactive)	-13.1% (inactive)
c1ccc2c3c(c(CN4CCCCC4)cc2c1)COC3	109% (inactive)	116% (inactive)	127% (active)	122% (inactive)	104% (inactive)	38%	176% (inactive)	-8.64% (inactive)	116% (inactive)	-6% (inactive)	-17.7% (inactive)	4.2% (inactive)	107% (inactive)	-0.12 (inactive)	11% (inactive)	-14.7% (inactive)
C[N+]12CCC(CC1)C(OC(=O)C(O)(c1ccccc1)c1ccccc1)C2 (stereo not drawn)	96.8% (inactive)	96.9% (inactive)	99.8% (inactive)	100% (inactive)	95.8% (inactive)	60.6%	211% (inactive)	2.56% (inactive)	104% (inactive)	-2% (inactive)	-2.25% (inactive)	2.36% (inactive)	102% (inactive)	-0.35 (inactive)	10% (inactive)	-21.2% (inactive)
CNCCC=C1c2ccccc2CCc2ccccc21	100% (inactive)	98.9% (inactive)	110% (inactive)	97.4% (inactive)	102% (inactive)	49.9%	151% (inactive)	21.2% (inactive)	110% (inactive)	0% (inactive)	-0.2% (inactive)	4.21% (inactive)	100% (inactive)	-0.12 (inactive)	11% (inactive)	-13.1% (inactive)
C[N+]12CCCCC1C(COC(=O)c1ccc3c(c1)OCO3)CCC2 (stereo not drawn)	97.6% (inactive)	96.9% (inactive)	97.9% (inactive)	85.3% (inactive)	93.9% (inactive)	62%	116% (inactive)	10.9% (inactive)	99.1% (inactive)	5% (inactive)	-3.8% (inactive)	1.26% (inactive)	96.7% (inactive)	0.14 (inactive)	12% (inactive)	-19.6% (inactive)
Cc1nc(C)c(C)nc1C	101% (inactive)	101% (inactive)	102% (inactive)	100% (inactive)	103% (inactive)	64.7%	132% (inactive)	12.8% (inactive)	104% (inactive)	-3% (inactive)	31.6% (inactive)	-7.78% (inactive)	103% (inactive)	0.25 (inactive)	8% (inactive)	3.03% (inactive)
CC(=O)NCCCCCCNC(C)=O	106% (inactive)	92.8% (inactive)	110% (inactive)	90.3% (inactive)	106% (inactive)	55.5%	198% (inactive)	4.42% (inactive)	85.1% (inactive)	-1% (inactive)	-11.9% (inactive)	6% (inactive)	94.1% (inactive)	-0.31 (inactive)	5% (inactive)	-22.8% (inactive)
CC(=O)OCC(=O)[C@@]12OC3(CCCC3)O[C@@H]1C[C@H]1[C@@H]3CCC4=CC(=O)C=C[C@]4(C)[C@@]3(F)[C@@H](O)C[C@@]12C	98.5% (inactive)	96.9% (inactive)	99.8% (inactive)	106% (inactive)	101% (inactive)	61.4%	173% (inactive)	-12.4% (inactive)	97% (inactive)	2% (inactive)	26.6% (inactive)	-4.26% (inactive)	96.4% (inactive)	0.9 (active)	6% (inactive)	-3.43% (inactive)
O=C(CC(C(=O)O)c1c[nH]c2ccccc12)c1ccccc1 (stereo not drawn)	101% (inactive)	109% (inactive)	98.8% (inactive)	103% (inactive)	96.3% (inactive)	58.5%	147% (inactive)	10% (inactive)	92.2% (inactive)	4% (inactive)	11.2% (inactive)	-1.72% (inactive)	102% (inactive)	0.03 (inactive)	3% (inactive)	-5.05% (inactive)
